Experimental findings from PubChem BioAssay (EPA / NIEHS) are described below.

Inconclusive results are not listed. Activity calls are given as the source filed them. The calls were made as follows, unless noted: active = hit-call score of the fitted dose curve at least 0.9, where 1 is the maximum; inconclusive = response in the unintended direction; inactive = score below 0.9.

Assay [1] deals with human Peripheral-type Benzodiazepine Receptor (PBR), TSPO (gene 706) (UniProt P30536). Description: NVS_MP_hPBR: NovaScreen (NVS) Membrane Protein Assay for human Peripheral-type Benzodiazepine Receptor (PBR) (AID 2283331).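 Also: hits reduce radioligand binding relative to DMSO baseline.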 The procedure, abridged: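 Radioligand displacement on human colonic cell membranes, 1 h incubation; bound radioactivity by filtration and scintillation counting. Primary screen in duplicate at 25 uM single concentration, actives followed up in concentration series; loss of binding versus DMSO.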

Assay [2] deals with rat Peripheral-type Benzodiazepine Receptor (PBR), Tspo (gene 24230) (UniProt P16257). Description: NVS_MP_rPBR: NovaScreen (NVS) Membrane Protein Assay for rat Peripheral-type Benzodiazepine Receptor (PBR) (AID 2283335). A digest of the protocol: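 Rat kidney membranes; radioligand binding with displacement, filter-based scintillation counting, 1 h incubation. Primary screen in duplicate at 25 uM, actives followed in concentration series; loss of binding vs DMSO.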

Assay [3] concerns the target Glutamate receptor ionotropic, kainate 1 (Rattus norvegicus) (UniProt P22756). Briefly: NVS_IC_rKAR: NovaScreen (NVS) Ion Channel Assay for rat Kainic Acid Receptors (KAR) (AID 2283334; active = hit-call score of the fitted dose curve at least 0.9, where 1 is the maximum; inactive = score below 0.9). A digest of the protocol:
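Radioligand displacement binding using rat forebrain membranes, 1 h incubation, filter-based scintillation counting. Screened in duplicate at 25 uM, with actives retested in concentration-response up to 50 uM; fitted against DMSO.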

The target in assay [4] is Voltage-gated inwardly rectifying potassium channel KCNH2 (Homo sapiens) (UniProt Q12809). Description: NVS_IC_hKhERGCh: NovaScreen (NVS) Ion Channel Assay for human Potassium Channel ERG (KhERGCh) (AID 2283333). A digest of the protocol:
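Cell-free radioligand competition binding on hERG protein extracted from CHO cells, read by filter-based scintillation counting 0.75 h after dosing. Primary screen at 25 uM in duplicate, actives followed in concentration series. Signal loss fitted versus DMSO.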

Assay [5] in a line: NVS_IC_rCaBTZCHL: NovaScreen (NVS) Ion Channel Assay for Calcium Channel, Type L, Benzothiazepine Site (CaBTZCHL) (AID 2283337). The procedure, abridged: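 Scintillation counting of filter-bound radioligand gave the read-out, with reduced binding versus DMSO scored as activity. Membranes came from rat cortex and were read 1.5 h after compound addition. Chemicals were screened first in duplicate at 25 uM.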

Assay [6] addresses rat Oxytocin Receptor (OXT), Oxtr (gene 25342) (UniProt P70536). Briefly: NVS_GPCR_rOXT: NovaScreen (NVS) G Protein-Coupled Receptor Assay for rat Oxytocin Receptor (OXT) (AID 2283330). A digest of the protocol:
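Radioligand displacement on rat uterine membranes, 1 h incubation, filter-based scintillation counting. Chemicals were screened in duplicate at 25 uM, and those passing threshold were retested in concentration-response up to 50 uM. Loss of binding was fitted versus DMSO.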

Assay [7] has as its target human Androgen Receptor (AR), AR (gene 367) (UniProt P10275). Briefly: NVS_NR_hAR: NovaScreen (NVS) Nuclear Receptor Binding Assay for human Androgen Receptor (AR) (AID 2283332). A digest of the protocol:
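LnCAP cell-free extract; radioligand displacement read by scintillation counting after 20 h. Primary screen single concentration 25 uM in duplicate, actives then run as concentration series; loss-of-signal fitted relative to DMSO baseline.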

Assay [8] deals with bovine Gamma-Aminobutyric Acid Type A Receptor Agonist (GABAR Agonist), GABRA1 (gene 780973) (UniProt P08219). Description: NVS_LGIC_bGABAR_Agonist: NovaScreen (NVS) Ligand-Gated Ion Channel Assay for bovine Gamma-Aminobutyric Acid Type A Receptor Agonist (GABAR Agonist) (AID 2283338). The procedure, abridged: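 Radioligand binding to bovine cerebellar membranes in agonist format, read by filter-based scintillation counting after 1 h. Primary screen in duplicate at 25 uM, with actives followed in concentration series. Gain of signal versus DMSO.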

Assay [9] has as its target rat Gamma-Aminobutyric Acid Type A Receptor BDZ, alpha 6 site (GABARa6), Gabra6 (gene 29708) (UniProt P30191). Briefly: NVS_LGIC_rGABARa6: NovaScreen (NVS) Ligand-Gated Ion Channel Assay for rat Gamma-Aminobutyric Acid Type A Receptor BDZ, alpha 6 site (GABARa6) (AID 2283339). The procedure, abridged: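 Rat cerebellar membranes; radioligand binding, filtration and scintillation counting, read 1 h after dosing. Single-concentration duplicate screen at 25 uM, then concentration-response up to 50 uM for actives; loss of signal fitted versus DMSO baseline.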

Assay [10] addresses rat Glutamate, MK-801 Agonist Site (GluNMDA_MK801), Grin1 (gene 24408) (UniProt P35439). Briefly: NVS_LGIC_rGluNMDA_MK801_Agonist: NovaScreen (NVS) Ligand-Gated Ion Channel Assay for rat Glutamate, MK-801 Agonist Site (GluNMDA_MK801) (AID 2283340). The protocol: NVS_LGIC_rGluNMDA_MK801_Agonist is a biochemical, single-readout assay that uses extracted gene-proteins from Rat forebrain membranes in a tissue-based cell-free assay. Measurements were taken 1.5 hours after chemical dosing in a 48-well plate.NVS_LGIC_rGluNMDA_MK801_Agonist is one of one assay component(s) measured or calculated from the NVS_LGIC_rGluNMDA_MK801_Agonist assay. It is designed to make measurements of radioligand binding, a form of binding reporter, as detected with scintillation counting signals by Filter-based radiodetection technology.Data from the assay component NVS_LGIC_rGluNMDA_MK801_Agonist was analyzed into 1 assay endpoint. This assay endpoint, NVS_LGIC_rGluNMDA_MK801_Agonist, was analyzed in the positive analysis fitting direction relative to DMSO as the negative control and baseline of activity. Using a type of binding reporter, gain-of-signal activity can be used to understand changes in the binding as they relate to the gene Grin1. Furthermore, this assay endpoint can be referred to as a primary readout, because the performed assay has only produced 1 assay endpoint. To generalize the intended target to other relatable targets, this assay endpoint is annotated to the ion channel intended target family, where the subfamily is ligand-gated ion channel. […]

Sequence of rat Peripheral-type Benzodiazepine Receptor (PBR), Tspo (gene 24230) (P16257 whole entry, looked up): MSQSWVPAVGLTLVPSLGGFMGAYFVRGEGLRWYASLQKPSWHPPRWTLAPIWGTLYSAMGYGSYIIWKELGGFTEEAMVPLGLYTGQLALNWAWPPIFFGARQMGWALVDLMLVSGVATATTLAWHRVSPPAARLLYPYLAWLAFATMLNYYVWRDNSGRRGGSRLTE
Sequence of human Androgen Receptor (AR), AR (gene 367) (P10275 whole entry, looked up): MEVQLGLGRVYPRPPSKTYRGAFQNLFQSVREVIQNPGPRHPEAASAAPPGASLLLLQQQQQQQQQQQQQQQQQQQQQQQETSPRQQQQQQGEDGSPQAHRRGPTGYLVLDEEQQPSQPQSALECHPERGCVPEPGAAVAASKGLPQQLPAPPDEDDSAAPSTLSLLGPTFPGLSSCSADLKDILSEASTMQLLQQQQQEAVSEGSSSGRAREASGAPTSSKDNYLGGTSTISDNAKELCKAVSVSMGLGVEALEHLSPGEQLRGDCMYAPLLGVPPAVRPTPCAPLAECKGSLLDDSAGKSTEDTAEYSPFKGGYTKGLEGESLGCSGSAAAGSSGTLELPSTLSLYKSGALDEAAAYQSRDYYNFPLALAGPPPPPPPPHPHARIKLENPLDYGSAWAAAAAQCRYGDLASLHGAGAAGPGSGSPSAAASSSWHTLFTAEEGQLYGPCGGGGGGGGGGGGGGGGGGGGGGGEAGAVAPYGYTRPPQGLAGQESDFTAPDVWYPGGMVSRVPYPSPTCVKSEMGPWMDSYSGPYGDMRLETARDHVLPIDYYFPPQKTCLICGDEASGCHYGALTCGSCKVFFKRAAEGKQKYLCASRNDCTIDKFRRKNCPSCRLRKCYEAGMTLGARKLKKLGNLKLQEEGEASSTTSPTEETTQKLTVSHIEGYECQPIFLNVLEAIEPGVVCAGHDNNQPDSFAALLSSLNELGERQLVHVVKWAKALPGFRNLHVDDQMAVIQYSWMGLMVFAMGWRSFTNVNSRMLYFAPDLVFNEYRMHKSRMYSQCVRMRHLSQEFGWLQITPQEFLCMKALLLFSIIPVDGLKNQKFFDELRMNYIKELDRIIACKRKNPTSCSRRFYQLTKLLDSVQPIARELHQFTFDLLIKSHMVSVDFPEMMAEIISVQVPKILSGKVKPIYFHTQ
Sequence of Voltage-gated inwardly rectifying potassium channel KCNH2 (Homo sapiens) (Q12809 whole entry, looked up): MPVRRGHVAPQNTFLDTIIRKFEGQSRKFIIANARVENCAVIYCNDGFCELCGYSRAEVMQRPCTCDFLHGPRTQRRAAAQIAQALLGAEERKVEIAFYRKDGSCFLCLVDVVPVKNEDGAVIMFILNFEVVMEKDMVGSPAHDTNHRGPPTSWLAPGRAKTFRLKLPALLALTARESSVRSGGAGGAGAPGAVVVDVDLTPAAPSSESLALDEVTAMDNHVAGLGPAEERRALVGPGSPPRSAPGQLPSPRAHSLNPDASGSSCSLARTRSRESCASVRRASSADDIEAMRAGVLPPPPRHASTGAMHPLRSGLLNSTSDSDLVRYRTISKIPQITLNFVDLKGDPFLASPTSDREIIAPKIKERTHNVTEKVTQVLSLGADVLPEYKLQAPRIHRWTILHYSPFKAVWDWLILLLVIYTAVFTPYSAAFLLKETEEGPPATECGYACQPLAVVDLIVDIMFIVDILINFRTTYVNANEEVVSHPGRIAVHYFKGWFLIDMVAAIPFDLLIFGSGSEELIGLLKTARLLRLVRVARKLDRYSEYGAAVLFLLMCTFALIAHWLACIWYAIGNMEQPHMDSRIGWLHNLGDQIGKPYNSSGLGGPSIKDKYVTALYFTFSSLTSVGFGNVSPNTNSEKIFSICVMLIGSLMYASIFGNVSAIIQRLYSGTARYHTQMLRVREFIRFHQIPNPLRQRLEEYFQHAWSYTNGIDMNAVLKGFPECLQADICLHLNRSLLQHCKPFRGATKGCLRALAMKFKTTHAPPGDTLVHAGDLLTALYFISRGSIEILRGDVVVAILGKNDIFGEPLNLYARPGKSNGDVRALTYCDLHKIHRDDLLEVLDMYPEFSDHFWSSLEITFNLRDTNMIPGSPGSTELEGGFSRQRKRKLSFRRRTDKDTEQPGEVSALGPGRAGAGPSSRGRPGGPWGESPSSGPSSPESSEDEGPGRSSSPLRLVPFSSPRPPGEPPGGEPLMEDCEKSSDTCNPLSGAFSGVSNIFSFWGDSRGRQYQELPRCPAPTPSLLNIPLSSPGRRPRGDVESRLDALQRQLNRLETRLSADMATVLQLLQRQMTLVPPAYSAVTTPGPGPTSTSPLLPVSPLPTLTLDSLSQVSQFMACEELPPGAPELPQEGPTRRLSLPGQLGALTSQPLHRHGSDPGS
Sequence of human Peripheral-type Benzodiazepine Receptor (PBR), TSPO (gene 706) (P30536 whole entry, looked up): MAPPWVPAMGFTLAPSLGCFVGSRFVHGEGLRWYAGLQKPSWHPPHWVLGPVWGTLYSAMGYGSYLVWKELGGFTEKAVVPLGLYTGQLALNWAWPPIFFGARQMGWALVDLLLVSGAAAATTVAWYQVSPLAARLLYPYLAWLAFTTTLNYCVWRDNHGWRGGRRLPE
Sequence of rat Oxytocin Receptor (OXT), Oxtr (gene 25342) (P70536 whole entry, looked up): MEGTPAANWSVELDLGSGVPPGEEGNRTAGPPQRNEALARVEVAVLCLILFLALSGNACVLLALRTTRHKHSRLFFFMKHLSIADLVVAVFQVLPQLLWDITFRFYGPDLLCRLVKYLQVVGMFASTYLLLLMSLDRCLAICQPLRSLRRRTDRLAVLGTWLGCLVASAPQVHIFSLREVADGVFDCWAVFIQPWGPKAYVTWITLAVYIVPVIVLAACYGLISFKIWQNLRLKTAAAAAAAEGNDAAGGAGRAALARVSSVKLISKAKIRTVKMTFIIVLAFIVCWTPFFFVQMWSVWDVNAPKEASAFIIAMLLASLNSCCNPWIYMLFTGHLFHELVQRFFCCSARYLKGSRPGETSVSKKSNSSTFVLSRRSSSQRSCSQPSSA
Sequence of bovine Gamma-Aminobutyric Acid Type A Receptor Agonist (GABAR Agonist), GABRA1 (gene 780973) (P08219 whole entry, looked up): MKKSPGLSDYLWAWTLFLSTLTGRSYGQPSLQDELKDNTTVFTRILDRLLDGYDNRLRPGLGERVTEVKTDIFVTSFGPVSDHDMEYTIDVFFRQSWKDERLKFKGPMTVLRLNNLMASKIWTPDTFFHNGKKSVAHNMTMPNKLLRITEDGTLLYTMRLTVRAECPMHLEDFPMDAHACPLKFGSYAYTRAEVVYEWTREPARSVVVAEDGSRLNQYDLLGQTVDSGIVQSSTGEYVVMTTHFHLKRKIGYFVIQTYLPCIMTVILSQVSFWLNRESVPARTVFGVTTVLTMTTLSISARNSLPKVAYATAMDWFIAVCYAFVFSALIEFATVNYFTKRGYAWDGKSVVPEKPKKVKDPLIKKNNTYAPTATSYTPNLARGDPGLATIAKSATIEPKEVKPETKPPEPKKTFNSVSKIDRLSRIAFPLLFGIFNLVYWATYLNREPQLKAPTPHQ
Sequence of rat Gamma-Aminobutyric Acid Type A Receptor BDZ, alpha 6 site (GABARa6), Gabra6 (gene 29708) (P30191 whole entry, looked up): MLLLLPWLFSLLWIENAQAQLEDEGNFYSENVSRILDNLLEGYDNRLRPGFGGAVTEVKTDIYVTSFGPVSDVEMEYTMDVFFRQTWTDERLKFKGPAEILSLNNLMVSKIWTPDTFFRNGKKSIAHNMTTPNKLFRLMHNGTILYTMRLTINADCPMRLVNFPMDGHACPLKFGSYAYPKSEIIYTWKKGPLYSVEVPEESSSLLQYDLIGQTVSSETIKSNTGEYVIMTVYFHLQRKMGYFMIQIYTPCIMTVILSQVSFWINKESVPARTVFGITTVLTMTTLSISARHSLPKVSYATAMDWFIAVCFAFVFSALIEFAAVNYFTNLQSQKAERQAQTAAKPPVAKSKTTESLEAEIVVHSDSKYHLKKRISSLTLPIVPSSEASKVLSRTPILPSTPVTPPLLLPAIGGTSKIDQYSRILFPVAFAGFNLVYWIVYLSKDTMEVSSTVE
Sequence of Glutamate receptor ionotropic, kainate 1 (Rattus norvegicus) (P22756 whole entry, looked up): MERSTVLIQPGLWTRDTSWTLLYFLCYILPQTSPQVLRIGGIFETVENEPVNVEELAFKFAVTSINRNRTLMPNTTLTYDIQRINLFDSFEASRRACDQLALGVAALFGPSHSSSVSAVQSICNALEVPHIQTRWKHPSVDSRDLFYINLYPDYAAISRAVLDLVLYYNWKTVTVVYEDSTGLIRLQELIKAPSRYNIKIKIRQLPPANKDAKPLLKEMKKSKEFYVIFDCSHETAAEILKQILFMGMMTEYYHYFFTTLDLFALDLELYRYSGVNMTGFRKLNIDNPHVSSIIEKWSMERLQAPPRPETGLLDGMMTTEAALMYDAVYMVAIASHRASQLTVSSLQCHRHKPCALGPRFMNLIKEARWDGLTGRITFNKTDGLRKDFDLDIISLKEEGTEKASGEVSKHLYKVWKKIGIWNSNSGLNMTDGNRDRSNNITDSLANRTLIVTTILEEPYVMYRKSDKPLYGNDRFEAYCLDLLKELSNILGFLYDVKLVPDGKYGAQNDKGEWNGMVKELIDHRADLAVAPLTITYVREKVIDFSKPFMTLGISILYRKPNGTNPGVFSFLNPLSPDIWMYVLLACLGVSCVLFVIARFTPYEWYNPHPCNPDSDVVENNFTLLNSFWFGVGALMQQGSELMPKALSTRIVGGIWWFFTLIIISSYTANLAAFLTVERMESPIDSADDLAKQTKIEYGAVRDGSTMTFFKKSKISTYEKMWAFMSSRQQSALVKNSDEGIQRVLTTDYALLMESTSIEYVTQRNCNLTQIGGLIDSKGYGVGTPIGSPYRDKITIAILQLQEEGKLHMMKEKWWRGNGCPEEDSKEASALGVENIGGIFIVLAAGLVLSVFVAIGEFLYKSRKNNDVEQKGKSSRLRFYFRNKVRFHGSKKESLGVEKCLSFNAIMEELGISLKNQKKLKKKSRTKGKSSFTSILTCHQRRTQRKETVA

`COC(=O)N(C(=O)N1CO[C@@]2(C(=O)OC)Cc3cc(Cl)ccc3C2=N1)c1ccc(OC(F)(F)F)cc1`: the AC50 in assay [1] was 0.292 µM (active). The compound was called inactive in assay [2].
In the case of `CNC(=O)Oc1cccc2ccccc12`, the AC50 in assay [2] was 25 µM (active).
As for `CCCCOCN(C(=O)CCl)c1c(CC)cccc1CC`, the AC50 is 6.37 µM (active) in assay [1] and 1.65 µM (active) in assay [2].
Turning to `Cc1c(COC(=O)[C@@H]2[C@H](/C=C(\Cl)C(F)(F)F)C2(C)C)cccc1-c1ccccc1`, the compound was classed as inactive in [1] and in assay [2].
In the case of `CO/N=C(/C1=NOCCO1)c1ccccc1Oc1ncnc(Oc2ccccc2Cl)c1F`, the outcome in [3] was inactive.
On to `COP(=S)(OC)Oc1ccc([N+](=O)[O-])c(C)c1`, for which the AC50 in assay [1] was 25 µM (active). Moreover, the result in assay [2] was inactive.
For the compound `CCCCC(C#N)(Cn1cncn1)c1ccc(Cl)cc1` (stereo not given), the compound was called inactive in assay [1], in assay [4] and in [5]. For the same compound, the AC50 in assay [2] is 12.5 µM (active).
For the compound `CC(C)NC(=O)N1CC(=O)N(c2cc(Cl)cc(Cl)c2)C1=O`, the result in [6] was inactive. Further, the AC50 in assay [1] is 8.8 µM (active); in assay [2] it was 13.3 µM (active).
In the case of `CCOP(=O)(OCC)Oc1nc(Cl)c(Cl)cc1Cl`, the figures for the AC50 in assay [1] and in [2] were 4.32 µM (active) and 1.6 µM (active), respectively.
For the compound `COCC(=O)N(c1c(C)cccc1C)C(C)C(=O)OC` (stereo not given), the outcome in assay [1] was inactive. Besides, the concentration at half-maximal activity (AC50) in assay [2] was 25 µM (active).
In the case of `O=P(O)(O)CCCl`, the compound was classed as inactive in assay [6].
With `CC(C)=CC1C(C(=O)OCc2coc(Cc3ccccc3)c2)C1(C)C` (stereo not given), the call in [1] and in assay [2] was inactive.
Regarding `CCN(CC)c1nc(C)cc(OP(=S)(OC)OC)n1`, the AC50 in assay [1] is 14 µM (active); in assay [2], 0.467 µM (active).
On the same counts, the results for `COc1ccc(-c2ccccc2)cc1NNC(=O)OC(C)C` are 0.149 µM (active) and 0.0966 µM (active).
Turning to `CC1(C)C(C=C(Cl)Cl)C1C(=O)OC(C#N)c1cccc(Oc2ccccc2)c1` (stereo not given), the AC50 in [1] is 14.9 µM (active); in [2], 5.01 µM (active).
With `OC(c1ccc(Cl)cc1)(c1ccc(Cl)cc1)C(Cl)(Cl)Cl`, the call in assay [1] and in [2] was inactive.
`CCCN(CC)CC1COC2(CCC(C(C)(C)C)CC2)O1` (stereo not given): the AC50 in assay [4] is 5.15 µM (active); in assay [5], 9.84 µM (active).
Consider `CC(C)Oc1cccc(NC(=O)c2ccccc2C(F)(F)F)c1`, for which the results for the AC50 in [1] and in [2] were 0.824 µM (active) and 0.28 µM (active), respectively.
On the same counts, the results for `CCNP(=S)(OC)O/C(C)=C/C(=O)OC(C)C` (stereo not given) are 17.5 µM (active) and 11.8 µM (active).
On the same counts, the results for `CCOC(=O)C(C)OC(=O)c1cc(Oc2ccc(C(F)(F)F)cc2Cl)ccc1[N+](=O)[O-]` (stereo not given) are 8.41 µM (active) and 6.45 µM (active).
As to `O=C(Nc1ccccc1-c1ccc(Cl)cc1)c1cccnc1Cl`, the call in [1] and in [2] was inactive.
With `COCC(C)N(C(=O)CCl)c1c(C)csc1C` (stereo not given), the values for the AC50 in [1] and in assay [2] were 9.66 µM (active) and 2.95 µM (active), respectively.
For the compound `O=C1C2CC=CCC2C(=O)N1SC(Cl)(Cl)Cl` (stereo not given), in assay [2], the compound was called inactive.
For `Cc1nc(N(C)C)nc(OC(=O)N(C)C)c1C`, the AC50 in assay [1] was 12.1 µM (active); in assay [2], 19 µM (active).
For the compound `CC1(C)C(C(=O)OC(C#N)c2cccc(Oc3ccccc3)c2)C1(C)C` (stereo not given), the call in [1] and in assay [2] was inactive.
With `Cn1c(-c2ccccc2)cc(-c2ccccc2)[n+]1C`, in [5], the AC50 was 33.3 µM (active).
`CC1(C)CCC(=Cc2ccc(Cl)cc2)C1(O)Cn1cncn1` (stereo not given): the AC50 in [7] is 0.955 µM (active).
With `Nc1cnn(-c2ccccc2)c(=O)c1Cl`, the compound was called inactive in assay [8].
As to `N#Cc1c[nH]cc1-c1cccc2c1OC(F)(F)O2`, the compound was called inactive in [1] and in [2].
Turning to `COC(=O)c1c(C(F)F)nc(C(F)(F)F)c(C2=NCCS2)c1CC(C)C`, the compound was called inactive in assay [1]. In [2], the AC50 was 0.484 µM (active).
Turning to `Clc1nc(Cl)nc(Nc2ccccc2Cl)n1`, the AC50 in [1] is 14.9 µM (active); in assay [2], 1.3 µM (active).
As to `CCOP(=S)(OCC)Oc1nc(Cl)n(C(C)C)n1`, the compound was called inactive in assay [1]. The AC50 in assay [2] was 12.9 µM (active).
Consider `CN=C=S`, for which the outcome in assay [1] was inactive.
As to `CCN(CC)C(=O)C(C)Oc1cccc2ccccc12` (stereo not given), the AC50 in assay [1] is 1.11 µM (active); in assay [2] it was 0.125 µM (active).
Regarding `CC(C)(C)C(=O)C(Oc1ccc(Cl)cc1)n1cncn1` (stereo not given), the AC50 in assay [1] is 44 µM (active); in assay [2], 2.37 µM (active).
On to `N#Cc1c(Cl)cccc1Cl`, for which the call in assay [2] was inactive.
Take `CCCCC(O)(Cn1cncn1)c1ccc(Cl)cc1Cl` (stereo not given): the compound was called inactive in assay [1], in assay [5] and in assay [10]. Besides, the values for the AC50 in assay [7], in assay [4] and in assay [9] were 18 µM (active), 13.4 µM (active) and 1.89 µM (active), respectively.
In the case of `COP(=S)(OC)SCn1nnc2ccccc2c1=O`, the AC50 in assay [1] was 17.5 µM (active); in [7] it was 10.9 µM (active); in assay [2] it was 13.6 µM (active).

The AC50 is the midpoint of the concentration-response curve, whichever way the signal moves.
